Assay outcomes as filed in PubChem.
Hits are enriched below; roughly 1.7% of the tested compounds scored in any of these assays.
GLP1R inv ag: acts as inverse agonist at human GLP-1 receptor; P43220; HEK293 GLP-1R CRE-luciferase, luminescence, 24 h; GLP-1R form is constitutively active; Potency, µM (series often up to 38.3 µM), for inactives: top-dose activity change, negative = inhibition, hits mostly inhibitors; 410,000 tested, 1.6% active; AID 624417; note: % is set by controls: 0 for no effect and ±100 for the full control effect; nearly all actives have a fitted effect of over 55% in size
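Inverse agonism was detected as reduced cAMP-driven luciferase luminescence after 24 h compound treatment. The cells were HEK293 clones expressing constitutively active human GLP-1R with the reporter. Reporter-only and GPR119 cell lines served as counterscreen controls.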
GLP1R ag: activates the human GLP-1 receptor; P43220; HEK293 GLP-1R CRE-luciferase, luminescence, 4-6 h; cells express a hypersensitive GLP-1R form; Potency, µM (titrated, usually from 45.6 µM), for the others: at the highest dose activation, usual class: activators; 380,000 tested, 0.007% active; note: % of control where 0% means no effect
GLP1R cytotox: cytotoxicity counter-screen for GLP-1 receptor inverse agonists; HEK293 cAMP-luciferase reporter cells, luminescence, 24 h; Potency, µM (titrated, usually from 38.3 µM), for the others: top-dose activity change, negative = inhibition, hits mostly inhibitors; 410,000 tested, 0.13% active;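 note: loss of luciferase light is scored as toxicity; % is set by controls: 0 for no effect and ±100 for the full control effect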
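Seeding density was 200 cells/uL; after overnight-length (12 h) culture, 23 nL compounds went on for 24 h at 37 °C. Readout used a luciferase detection reagent, luminescence taken after 12 min at room temperature.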
PTHR1 ag: agonists of human PTHR1 parathyroid hormone receptor; HEK293 GP2 PTHR1 cells, GloSensor cAMP luminescence, 1 h; Potency, µM (highest dose often 115 µM), for inactives: at the highest dose activation, usual class: activators; 410,000 tested, 0.075% active; AID 743266; note: nearly all actives have a fitted effect of over 55% in size
Target sequence (Q03431 whole entry, looked up): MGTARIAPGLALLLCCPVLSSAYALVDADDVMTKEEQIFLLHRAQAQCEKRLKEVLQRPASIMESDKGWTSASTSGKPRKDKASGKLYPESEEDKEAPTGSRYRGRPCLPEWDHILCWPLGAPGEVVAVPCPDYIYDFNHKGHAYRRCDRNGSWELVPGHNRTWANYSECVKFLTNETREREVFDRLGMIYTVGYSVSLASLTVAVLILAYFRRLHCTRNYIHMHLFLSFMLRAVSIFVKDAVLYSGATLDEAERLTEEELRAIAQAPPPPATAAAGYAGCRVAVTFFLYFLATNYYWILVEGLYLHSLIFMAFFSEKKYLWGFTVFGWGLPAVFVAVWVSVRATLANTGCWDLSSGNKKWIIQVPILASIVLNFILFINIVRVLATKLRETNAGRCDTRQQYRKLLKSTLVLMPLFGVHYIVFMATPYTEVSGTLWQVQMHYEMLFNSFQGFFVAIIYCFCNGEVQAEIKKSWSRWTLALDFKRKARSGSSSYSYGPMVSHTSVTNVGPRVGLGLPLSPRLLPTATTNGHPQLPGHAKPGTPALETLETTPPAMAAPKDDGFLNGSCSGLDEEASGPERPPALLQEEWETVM
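HEK-293-derived GP2 cells expressing PTHR1 and a GloSensor cAMP reporter, 3,000/well, plated overnight, given luciferin plus IBMX (each 0.5 mM as added) for 1 h at 37 °C, then compound for 1 h at 37 °C. Luminescence was read after 15 min at room temperature.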
* marks the source's active call; other numbers are inactive results; i = inactive; ? = inconclusive; nt = no result given; [ ] = another dose, or the depositor's remark. Calls come from the whole dose curve; as a rule, active = well fitted curve in the direction sought with a large enough effect; inconclusive = small, poorly fitted or top-dose-only effect, or another doubt; inactive = no such curve, though single readings can be large; an effect the other way counts as inactive or inconclusive. Potency is the fitted concentration of half-maximal effect.

SMILES	GLP1R inv ag	GLP1R ag	GLP1R cytotox	PTHR1 ag
CCN(CCCNC(=O)c1cc(Nc2ccc(OC)cc2OC)nc2ccccc12)c1cccc(C)c1	?	nt	126%	6%
CSC(=S)N/N=C/c1ccc(Br)cc1	?	-6%	11µM*	-9%
OC(CNCCc1ccccc1)c1ccccc1 (configuration not stated)	6%	27%	2%	-13%[57.5 µM]
O=C(Nc1ccccc1N1CCCCC1)C1CCN(S(=O)(=O)c2cccc(C(F)(F)F)c2)CC1	11µM*	-5%	-6%	-26%
CCOCCCNC(=O)c1cc(Sc2cccc(Cl)c2)nc2ccccc12	?	8%	-4%	-73%
CNC(=S)N/N=C(\C)c1ccc2c(c1)OCCO2	?	11%	?	-47%
CN(c1ccc(C(=O)COC(=O)C2CC2)cc1)S(C)(=O)=O	11%	2%	-4%	-56%
O=S(=O)(c1ccccc1)N1CCN(C(=S)Nc2ccc(F)cc2)CC1	-3%	-7%	-11%	-6%
S=C(NCc1ccc(Cl)cc1)NC1CCN(Cc2ccccc2)CC1	3.5µM*	6%	?	-16%
Cc1scc(C(=O)N/N=C/c2ccc(OCC(C)C)cc2)c1C	8.9µM*	-4%	2%	-9%[57.5 µM]
CC1(C(=O)OCC(=O)N2c3ccccc3Sc3ccccc32)CC1(Cl)Cl (configuration not stated)	11µM*	5%	16%	-1%
COc1ccc(S(=O)(=O)Nc2ccccc2-c2nnn(CC(=O)Nc3ccccc3OC)n2)cc1	?	-3%	-34%	-26%
CN(C)CCNC(=O)Nc1ccc(Cl)c(Cl)c1	11µM*	-14%	-10%	i
CN(C)Cc1cc(C(F)(F)F)ccc1C(O)(c1ccccc1)c1ccccc1	8.9µM*	-8%	?	-19%
CCOC(=O)C1CCCN(C(=O)c2cc(-c3ccc(F)cc3)nc3ccccc23)C1 (configuration not stated)	7.9µM*	22%	3%	i
CC(=O)N1CCc2cc(S(=O)(=O)NC(Cc3ccccc3)C(=O)Nc3cc(C)ccc3C)ccc21 (configuration not stated)	0%	nt	11%	i
Clc1ccc(CSC2=NCCCN2)cc1Cl	8.9µM*	-3%	-25%	-3%[57.5 µM]
COC(=O)CC1(C(=O)OC)Oc2ccc(Br)cc2C(=O)N1c1ccc(Br)cc1Cl (configuration not stated)	10µM*	14%	-41%	-35%
CCOC(=O)c1scc(-c2ccc(C)cc2)c1S(=O)(=O)N1CCN(c2ccccc2F)CC1	7.9µM*	nt	34%	-30%
CCOC(=O)c1oc2ccc(S(=O)(=O)n3nc(-c4ccc(Br)cc4)cc3N)cc2c1C	0%	nt	-6%	27%
Cc1ccc(Nc2c(F)cccc2Cl)c(CC(=O)O)c1	nt	1%	nt	nt
CCCNc1ncnc2c1c(-c1ccccc1)cn2-c1ccccc1	10µM*	nt	-4%	-6%
COc1ccc(CCNC(=O)c2ccc3c(c2)N=C(C)c2ccccc2S3)cc1OC	-6%	3%	-5%	-6%
COc1ccc(CN(C)CC2CCCN(CCc3ccc(Cl)cc3)C2)cc1OC (configuration not stated)	?	0%	-26%	-17%
CN(C)CCCNc1ncnc2c1c(-c1ccccc1)cn2-c1ccccc1	4µM*	11%	?	-18%
SMILES	GLP1R inv ag	GLP1R ag	GLP1R cytotox	PTHR1 ag
CC(C)(C)c1ccc(C(=O)Nc2cccnc2)cc1	?	-1%	-19%	-14%
CN(Cc1nc2ccccc2c(=O)[nH]1)C(=O)c1ccccc1OCc1ccc(Cl)cc1	?	16%	-5%	-30%
CC(C)(C)C(=O)N/C(N)=N/c1nc2ccccc2o1	11µM*	5%	?	-30%
C[C@H](NC(=O)c1nc[nH]c1C(=O)NC(c1ccccc1)c1ccccc1)C(=O)OC(C)(C)C	5.6µM*	2%	0%	-61%
O=[N+]([O-])c1cc(-c2csc(NCCc3nc4cc(Cl)c(N5CCCCC5)cc4n3CCCO)n2)ccc1Cl	2.2µM*	-1%	-20%	-21%
CC1(C(=O)NCc2ccc3c(c2)OCO3)CCN1C(=O)C1(c2ccc(Cl)cc2)CC1 (configuration not stated)	?	2%	5%	i
CC(C)Nc1ncnc2c1cnn2-c1ccccc1	-7%	-1%	6%	-76%
COc1ccc(NC(=O)COCc2cc(-c3cccs3)on2)cc1	-8%	nt	0%	-3%
CSc1ccc(NC(=O)C2(C)CCN2C(=O)c2ccccc2CCc2ccccc2)cc1 (configuration not stated)	10µM*	-3%	3%	-66%
CN(c1nc2ccccc2nc1Cl)S(=O)(=O)c1ccccc1	10µM*	13%	-7%	-25%
COc1ccc(NCc2cc3cc4c(cc3n(CC(=O)Nc3ccc(C)cc3)c2=O)OCO4)cc1	-12%	-3%	3%	-8%
COc1cccc(C2CC(c3ccc(Br)cc3)=NN2C(=O)c2ccncc2)c1OC (configuration not stated)	10µM*	16%	-9%	-7%
O=C(O)c1ccc(-c2nc3scc(-c4ccccc4)c3c(=O)[nH]2)cc1	14%	-1%	5%	18µM*
COCCCNC(=O)C1CCC(CNS(=O)(=O)c2ccc3c(c2)CC(C)N3C(=O)C2CC2)CC1 (configuration not stated)	84%	12%	1%	i
O=C(NCCN1CCCCC1)Nc1ccc(F)cc1	-4%	-1%	-1%	i
C=C(C)CNC(=S)NN=C1c2ccccc2-c2ccccc21	?	11µM*	?	i
Cc1ccnc(NC(=O)c2ccc(OCC3CCCO3)cc2)c1 (configuration not stated)	5.6µM*	-5%	-13%	-8%
O=C(N/N=C/c1ccc(-c2ccccc2)o1)c1ccccc1O	10µM*	6%	?	-22%
N/C(CC(=O)NC1CCCCC1)=N\OCC(=O)Nc1ccc(Cl)c(Cl)c1	22µM*	10%	6%	i
Cc1ccc(-n2[nH]c(=O)c(-c3ccccn3)c2C)cc1	1µM*	-4%	?	-35%
COc1cc(/C=N/NC(=O)c2ccccn2)ccc1OC(=O)c1ccccc1Br	?	-30%	11µM*	-95%
CCOc1ccc2nc(N3CCCC(C(=O)NCCc4ccc(OCC)c(OCC)c4)C3)sc2c1 (configuration not stated)	0%	nt	1%	-27%
O=[N+]([O-])c1cc(C(F)(F)F)cc([N+](=O)[O-])c1NCCNC(=S)Nc1ccc(Cl)c(Cl)c1	8.9µM*	-1%	?	-33%
CC(=O)Nc1sc2c(c1CN1CCN(c3ccc(F)cc3)CC1)CCCC2	7.1µM*	-3%	-1%	-4%[57.5 µM]
Cc1cccc(OCCCC(=O)O)c1C	10%	-8%	15%	i
Cc1ccc(S(=O)(=O)NCc2c(Cl)cccc2Oc2ccccc2)cc1	?	5%	1%	-15%
